TSG101-PTAP inh = blocks PTAP/TSG101 interaction to inhibit HIV-1 budding; Q99816; Fluorescence polarization, FITC-PTAP peptide / Tsg101 binding; Potency, µM (series often up to 115 µM), without a hit: at the highest dose activity change, negative = inhibition, most hits filed as inhibitors; 340,000 tested, under 10 active; AID 493005; active = well fitted inhibition curve with a large enough effect in the main read-out, with a control signal flat, not every such curve was filed as active; inconclusive = small, poorly fitted or top-dose-only effect, or effect the other way, or a change in a side signal; inactive = no such curve, though single readings can be large or run the other way; note: % of control where 0% means no effect
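FP read-out: FITC-PTAP peptide, 50 nM final, binding Tsg101 binding domain, 10 uM final; 20 min, r.t.; 10 mM HEPES pH 7.5, 0.15 M NaCl, 0.01% Tween 20, 3 mM EDTA, 0.1 mM TCEP.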
VDR inh = vitamin D3 receptor (human) inhibition; VDR-SRC2-3 peptide fluorescence polarization, 2 h; Potency, µM, inactives show max response, negative = inhibition, actives largely listed as inhibitors; 400,000 compounds, 0.93% hits; note: % is set by controls: 0 for no effect and ±100 for the full control effect
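FP read-out; VDR + SRC2-3 coactivator peptide; 23 nl compound by pintool; 2 h RT incubation; reagents held at 4 deg C, protected from light.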
KAT2A inh = GCN5L2 (KAT2A) acetyltransferase inhibition. Q92830. GCN5L2 HAT assay, ThioGlo1 CoA-SH fluorescence. Potency, µM (doses to about 58.9 µM), for the others: at the highest dose activity change, negative = inhibition, hits mostly inhibitors. 390,000 compounds, 0.21% hits. AID 504327; note: % is set by controls: 0 for no effect and ±100 for the full control effect
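Compounds, pin-transferred from DMSO stocks, meet 20nM GCN5L2 for 15 min before the reaction begins with H3(1-25) peptide (75uM) and acetyl-CoA (70uM). Thiol-reactive ThioGlo1 reports CoA release over 20 min at room temperature.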
PLK1 PBD block = inhibitors of human PLK1 polo-box domain binding | Potency, µM, inactives show max response, negative = inhibition, most hits filed as inhibitors | 360,000 compounds, 2.8% hits | AID 720504 | Plk1 PBD binding of FITC phosphopeptide, fluorescence polarization | P53350; note: series mostly up to about 57 µM; % is set by controls: 0 for no effect and ±100 for the full control effect; nearly all actives have a fitted effect of over 65% in size
USP1 inh = USP1/UAF1 (human) deubiquitinase inhibition | recombinant USP1/UAF1, Ub-Rhodamine cleavage fluorescence | Potency, µM (highest dose often 57.1 µM), without a hit: top-dose activity change, negative = inhibition, usual class: inhibitors | 390,000 compounds, 0.23% hits | AID 743255; note: % is set by controls: 0 for no effect and ±100 for the full control effect; nearly all actives have a fitted effect of over 60% in size
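High-throughput fluorogenic screen: 1nM USP1/UAF1 complex, Ub-Rho substrate 150nM final, 50mM HEPES pH 7.8 with 0.5mM EDTA, 0.1 mg/ml BSA, 1mM TCEP and 0.01% Tween-20.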
The depositor's hits bear a star. An excerpt weighted towards active compounds, which were near 3% of everything screened. Unless noted, calls come from the whole dose curve; as a rule, active = well fitted curve in the direction sought with a large enough effect; inconclusive = small, poorly fitted or top-dose-only effect, or another doubt; inactive = no such curve, though single readings can be large; an effect the other way counts as inactive or inconclusive. Potency is the fitted concentration of half-maximal effect.

How did O=C(O)C1Sc2[nH]c(=O)sc2C2c3cc(Br)ccc3OC(=O)C12 (stereo unspecified) do in these assays?
TSG101-PTAP inh: -7%; VDR inh: inconclusive; KAT2A inh: 1%; PLK1 PBD block: 30µM*; USP1 inh: -3%

How did O=C(Nc1cccc(Cl)c1)C1CCN(c2nc3ccccc3nc2C(F)(F)F)CC1 do in these assays?
VDR inh: 9%; KAT2A inh: 2%; USP1 inh: inconclusive

How did CCCCNC(=O)CCCn1c(=O)c2ccccc2n(Cc2ccccc2C)c1=O do in these assays?
VDR inh: 13%; KAT2A inh: -2%; USP1 inh: -15%

Results for CCN1C(=O)C(=Cc2cccc(OC)c2Oc2ccc([N+](=O)[O-])cc2[N+](=O)[O-])SC1=S ?
TSG101-PTAP inh: -7%; VDR inh: -17%; KAT2A inh: inconclusive; PLK1 PBD block: -11%; USP1 inh: -18%

Results for Cc1ccc(-n2nc(CO)c(C(=O)NCc3ccccn3)n2)cc1 ?
VDR inh: 13%; KAT2A inh: 2%; USP1 inh: -4%

How did COc1ccc(C2C(C(C)=O)=C(C)N=c3s/c(=C/c4ccc5c(c4)OCO5)c(=O)n32)cc1 (stereo unspecified) do in these assays?
KAT2A inh: -21%

How did COc1cc(Cl)c(C)cc1NC(=O)c1ccc2c(SCC(=O)O)c3c(nc2c1)CCCC3 do in these assays?
TSG101-PTAP inh: 0%; VDR inh: inconclusive; KAT2A inh: inconclusive; PLK1 PBD block: 42µM*; USP1 inh: -13%

Results for CCOC(=O)c1c(NC(=O)C2c3ccccc3Oc3ccccc32)sc(C(=O)N(CC)CC)c1C ?
TSG101-PTAP inh: 0%; VDR inh: 71µM*; KAT2A inh: -23%; PLK1 PBD block: inconclusive; USP1 inh: -13%

How did Cc1cc(Nc2ccc(Br)c(C)c2)n2nc(C)nc2n1 do in these assays?
TSG101-PTAP inh: 0%; VDR inh: inconclusive; KAT2A inh: 0%; PLK1 PBD block: 30µM*; USP1 inh: -2%

What do the screens show for `COc1cc(C(O)c2nc(-c3ccc(N(C)C)cc3)cs2)ccc1F` (stereo unspecified)?
PLK1 PBD block: 6%

How did Oc1ccc(COC2CCN(Cc3ccccc3)C2)c2cccnc12 (stereo unspecified) do in these assays?
KAT2A inh: -4%

How did CC1(C)N=C(c2ccc(F)cc2)C(=O)N1CC(=O)Nc1ccccc1Cl do in these assays?
VDR inh: 15%; KAT2A inh: -5%; USP1 inh: -21%

Results for O=C(CSc1nnnn1-c1cccc2c1CCCC2)N1CCCC1 ?
TSG101-PTAP inh: -2%; VDR inh: -18%; KAT2A inh: -11%; PLK1 PBD block: 4.7µM*; USP1 inh: -7%

Results for Cc1noc(C)c1-c1ccc2ncnc(N3CCOCC3)c2c1 ?
VDR inh: 50µM*; KAT2A inh: inconclusive

Results for COc1ccc(S(=O)(=O)Nc2nnc(Cc3ccc(OC)c(OC)c3)s2)cc1 ?
TSG101-PTAP inh: -2%; VDR inh: -4%; KAT2A inh: -4%; PLK1 PBD block: 27µM*; USP1 inh: -23%

What do the screens show for `CC(C)(C)NC(=S)Nc1ccc(Nc2ccccc2)cc1`?
TSG101-PTAP inh: -3%; VDR inh: -24%; KAT2A inh: -8%; PLK1 PBD block: 30µM*; USP1 inh: -15%

How did CCC(C)Sc1ccc(-c2nc3cnccn3c2NC2CCCCC2)cc1 (stereo unspecified) do in these assays?
VDR inh: -12%; KAT2A inh: 28µM*; PLK1 PBD block: 0%; USP1 inh: -13%

Results for COc1cc(C(C2C(=O)CC(C)(C)CC2=O)C2C(=O)CC(C)(C)CC2=O)ccc1OC(C)=O ?
TSG101-PTAP inh: -3%; VDR inh: inconclusive; PLK1 PBD block: inconclusive; USP1 inh: inconclusive

What do the screens show for `Nc1c(C(=O)NC2CC2)sc2nc3c(c(-c4ccco4)c12)CC/C3=C/c1ccco1`?
TSG101-PTAP inh: inconclusive; VDR inh: -27%; KAT2A inh: inconclusive; PLK1 PBD block: inconclusive; USP1 inh: 28µM*

Results for CCOc1ccc2c(c1)c(=O)c(C(=O)c1ccccc1)cn2Cc1ccccc1F ?
VDR inh: 6%; KAT2A inh: -1%; USP1 inh: -4%

Screening data deposited in PubChem by National Center for Advancing Translational Sciences (NCATS).
